Data as given in PubChem BioAssay AID2012 (Sanford-Burnham Center for Chemical Genomics, 2009).
Among all 290,000 compounds or so, about 2,700 (0.93%) were called active. The rule behind the calls is not given here. The full list was thinned out, with actives kept by preference.

Target: Eukaryotic translation initiation factor 4H (Homo sapiens) (UniProt Q15056)
Assay: eIF4H binding inhibition – biochemical, uHTS, fluorescence polarization, translation initiation inhibitor project, primary screen (AID 2012);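 note: calls also rest on retests at 20 µM and on dose response follow-up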
Settings: eIF4H fluorescence polarization binding assay, stronger effect = higher value

Compound | inhibition (at 35 µM) | inhibition (confirmation average, at 20 µM) [%]
CC(=O)NC(Cc1ccc(F)c(F)c1)C(=O)NC1CCN(C(=O)c2ccc(C)cc2)CC1 (stereo not given) | -14.2% (inactive) | –
NC(=O)c1ccc(Nc2ccc3nonc3c2[N+](=O)[O-])cc1 | -14.2% (inactive) | –
Cc1ccc(C(=O)c2coc3ccc(O)c(CN(C)C)c23)cc1 | -10.3% (inactive) | –
O=C1CC(NNc2ccccc2)C(=O)N1c1cccc(Cl)c1 (stereo not given) | -1.9% (inactive) | –
O=C(COC(=O)c1cccs1)NCc1cccs1 | -7.5% (inactive) | –
CC1CN(C(=O)c2ccccc2NS(=O)(=O)c2cccc([N+](=O)[O-])c2)CC(C)O1 (stereo not given) | -0.3% (active) | 95.9
CC1CCC2(CC1)NC(=O)N(CC(=O)c1ccc3c(c1)OCO3)C2=O (stereo not given) | -5.1% (inactive) | –
COc1ccc(Cl)cc1CSc1ncn[nH]1 | -9.7% (inactive) | –
Cc1ccc(OCC(=O)NC(C)c2ccccc2)c([N+](=O)[O-])n1 (stereo not given) | -4.1% (inactive) | -2.8
CSCCC(NS(=O)(=O)c1ccccc1F)C(=O)N1CC=C(c2ccccc2)CC1 (stereo not given) | 0% (inactive) | –
C=CCn1c(SCc2csc(C)n2)nc2scc(-c3ccc(C)o3)c2c1=O | 4.9% (inactive) | –
COc1ccccc1C1=Nc2cccc3cccc(c23)N1 | 99.8% (active) | 108
S=C(NCc1ccco1)Nc1ccc2c(c1)OCCO2 | -2.7% (active) | 51.4
COc1ccc(NS(=O)(=O)c2cc(NC(=O)/C=C/c3cc(OC)c(OC)c(OC)c3)ccc2N2CCCCC2)cc1 | -7.6% (inactive) | –
CCCNC(=O)CCc1c(C)nc2c(c(C)nn2-c2ccccc2)c1C | -1.8% (inactive) | –
Cc1ccccc1NC(=O)CN1C(=O)N/C(=C\c2cccn2-c2cccc(C(=O)O)c2)C1=O | 89.1% (active) | 86.1
Cc1ccc(OCc2cc(C(=O)N(C)CCn3ccnc3C)no2)cc1C | -8.6% (inactive) | –
COc1ccc(CCN(C)C(=O)C23CC4CC(CC(Cl)(C4)C2)C3)cc1OC | -16.6% (inactive) | –
CN1CCN(C(=O)c2ccc(NS(=O)(=O)c3ccccc3)cc2)CC1 | -6.4% (inactive) | –
CC(C)NC(=O)C(=O)N/N=C/c1ccco1 | -8.2% (inactive) | –
Cc1ccnc2nc(C(=O)Nc3nnc(-c4ccccc4)o3)nn12 | 79.8% (active) | 77.1
CCCC(=O)N1CCc2[nH]c3ccccc3c2C1 | -0.2% (inactive) | –
COc1ccc(C(=O)/C=C/c2ccc(-c3ccccc3)cc2)cc1CSCC(=O)O | 82.3% (inactive) | 47.3
CCc1ccccc1NC(=O)CN(C)C(=O)COc1ccc(C)nc1[N+](=O)[O-] | 1.9% (inactive) | –

Compound | inhibition (at 35 µM) | inhibition (confirmation average, at 20 µM) [%]
CCCCSCCCNC(=O)C1CCC(CNS(=O)(=O)c2ccc(NC(C)=O)cc2)CC1 (stereo not given) | 2.4% (inactive) | –
Cc1ccn2c(c1)nc(=O)c1cc(S(=O)(=O)N3CCC(C)CC3)ccc12 | -3.5% (inactive) | –
O=C(N/N=C\C1CC=CCC1)c1ccc(Br)o1 (stereo not given) | -1.2% (inactive) | –
Cc1ccc(CCC(=O)Nc2ncc(Cc3cc(Cl)ccc3Cl)s2)o1 | 1.5% (inactive) | –
CCOc1ncccc1C(=O)NCCc1ccc(OC)cc1 | -1.9% (inactive) | –
COc1ccc(Nc2ccc([N+](=O)[O-])cn2)cn1 | 82% (inactive) | 20.1
CCCCc1ccc(NC(=O)NCc2cccnc2)cc1 | -1.5% (inactive) | –
COc1ccc(-c2nnn(CC(=O)N(CCO)C(C(=O)NC3CCCC3)c3ccc(F)cc3)n2)cc1 (stereo not given) | -0.3% (inactive) | –
CC(=O)Nc1ccc(N2C(=O)C3C4C=CC(CC4)C3C2=O)cc1 (stereo not given) | -5.9% (inactive) | –
Cc1ccc(NS(=O)(=O)c2ccc(F)cc2)nc1 | -7.9% (inactive) | –
C/C(=N\NC(=O)COc1ccc(C)cc1[N+](=O)[O-])c1ccc2c(c1)OCCO2 | -2.1% (inactive) | –
Cc1ccc(Nc2nc(C)cc(C)c2C(N)=O)cc1 | 5.6% (inactive) | –
NS(=O)(=O)c1ccc(NC(=S)N2CCCC2)cc1 | 102% (active) | 104
Cc1ccc(NC(=O)CCN2C(=O)c3ccccc3C2=O)cc1C | -6.5% (inactive) | –
O=C(O)CC(c1ccccc1F)N1Cc2ccccc2C1=O (stereo not given) | 0.1% (inactive) | –
O=C(NCCS(=O)(=O)c1ccc(Br)cc1)c1ccccc1Cl | -7.2% (inactive) | –
CCOc1cccc(=O)c2c(C)n(CC3CCCO3)c(C)c12 (stereo not given) | 79.5% (active) | –
C=CCOc1ccc(C(=O)Nc2ccccc2C(=O)N2CCCC2)cc1 | 0.5% (inactive) | –
COc1ccc(C2CC(c3ccc([N+](=O)[O-])cc3)=NN2C(C)=O)cc1 (stereo not given) | 2.5% (inactive) | –
COc1ccc(OC)c(C(O)c2nc3ccccc3n2C)c1 (stereo not given) | -3.8% (inactive) | –
CN(CC(=O)Nc1c(Cl)cccc1Cl)C(=O)CNC(=O)C1CCCCC1 | -8.8% (inactive) | –
O=[N+]([O-])c1ccccc1/C=C/CN1CCCC(CO)C1 (stereo not given) | -4.3% (inactive) | –
O=C1CCCC(O)=C1N=Nc1ccc(S(=O)(=O)N2CCOCC2)cc1 | 27.7% (inactive) | –
CC[C@]1(c2ccccc2OC)C(=O)N(C(=O)OC)N1C(=O)OC | 2.4% (inactive) | –

Compound | inhibition (at 35 µM) | inhibition (confirmation average, at 20 µM) [%]
CSc1ccc(/C=N/N2CCN(Cc3ccccc3Cl)CC2)cc1 | 0.6% (inactive) | –
O=[N+]([O-])c1cc([N+](=O)[O-])c(Oc2cc(F)cc(F)c2F)cc1NN1CCCCC1 | 0.2% (inactive) | –
O=C(/C=C/c1ccco1)NC(=S)N1CCCCC1 | 5.7% (inactive) | –
O=C1CC(N2CCN(c3ccc(F)cc3)CC2)C(=O)N1c1ccccc1 (stereo not given) | -4% (inactive) | –
Cc1ccc(-c2csc(N(Cc3ccco3)C(=O)c3cccs3)n2)cc1 | -15.6% (inactive) | –
c1coc(-c2nc3nc4ccccc4n3nc2-c2ccco2)c1 | 73.4% (active) | –
CCOCCCN(C(=O)Cn1nnc(-c2ccc(OC)c(OC)c2)n1)C(CC)C(=O)NC1CCCC1 (stereo not given) | -12.4% (active) | 91
COc1cnc(-c2ccccn2)nc1Oc1ccc(C(C)(C)C)cc1 | 11.9% (inactive) | –
Cc1cc(NC(=O)[C@H](C)NC(=O)c2ccco2)ccc1Br | -0.5% (inactive) | –
Nc1c(C(=O)c2cccs2)sc2nsc(SCCN3CCCCC3)c12 | 47.9% (inactive) | –
CN(CCC1CCOCC1)C(=O)CC1C(=O)NCCN1Cc1cccc(F)c1 (stereo not given) | -3.2% (inactive) | –
O=C(c1cc(S(=O)(=O)N2CCOCC2)ccc1Cl)N1CCOCC1 | -2.4% (inactive) | –
CN1CCc2c(sc3c2c(NCc2ccco2)nc2nnnn23)C1 | 68% (active) | –
O=C(CN1CCCC1)N1CCN(c2ccccc2)CC1 | -11.2% (inactive) | –
COc1ccc(-c2nnc3n2CCCCC3)cc1 | -12.1% (inactive) | –
COc1cccc(NC(=O)c2ccccc2N(Cc2ccccc2)S(C)(=O)=O)c1 | -8.4% (inactive) | –
COc1ccc(C23NCCN2C(=O)c2ccccc23)cc1 (stereo not given) | -1.8% (inactive) | –
COC(=O)COc1ccc2c(=O)c(Oc3ccccc3Br)coc2c1 | 5.6% (inactive) | –
COC(=O)c1sccc1NC(=O)c1ccc(Cl)cc1 | -1.7% (inactive) | –
COc1ccc(Cc2nnc(NC(=O)Cc3cccs3)s2)cc1 | 71.3% (active) | –
COc1ccccc1N(C)C(=O)c1cc(S(=O)(=O)N2CCc3ccccc32)cn1C | -9.4% (inactive) | –
Cc1ccc(-n2c(C)cc(C(=O)CN3C(=O)C(=O)N(C4CCCC4)C3=O)c2C)cc1 | 1.2% (inactive) | –
O=C1CCCC(O)=C1N=Nc1ccc2ncsc2c1 | 69.2% (active) | 94.3
Cc1ccc(C)c(S(=O)(=O)N2CCN(C(=O)Nc3ccccc3)CC2)c1 | 4.3% (inactive) | –

Compound | inhibition (at 35 µM) | inhibition (confirmation average, at 20 µM) [%]
O=S(=O)(c1ccc(F)cc1)N1CC=C(c2ccccc2)CC1 | -1.4% (inactive) | –
Cc1ccc(C(=O)Nc2nnc(-c3cccs3)s2)cc1C | -2.7% (inactive) | –
Fc1cc(F)c2nc(Nc3nc4c(F)cccc4s3)sc2c1 | 11.5% (inactive) | –
O=C(Cc1ccccc1)n1nc(-c2ccccc2)nc1NCc1ccco1 | -6.8% (inactive) | –
Cc1ccc(NC2CCCN(C(=O)CCC3(C)CC3)C2)cc1C (stereo not given) | -6.4% (inactive) | –
Cn1c(N)cc(-c2ccc(F)cc2)c(C#N)c1=O | -11% (active) | 108
Cc1ccc(S(=O)(=O)NC(=O)c2cccc(C)c2)cc1 | -5% (inactive) | –
Cc1cccc(NC(=O)c2sc3nc4c(c(-c5ccco5)c3c2N)CCC4)c1 | 82.9% (active) | 90.9
Cc1cc(C)c2nc(NC(=O)C3CCCO3)sc2c1 (stereo not given) | -3.8% (inactive) | –
Cc1cccc(NC(=O)/C(=C\c2ccco2)NC(=O)c2ccccc2)c1 | 57.6% (active) | –
Cc1cccnc1CC(C)NC(=O)c1cc(COc2cncc(Cl)c2)on1 (stereo not given) | -1% (inactive) | –
CSc1nnc(SCc2nc3sc(C(=O)O)c(C)c3c(=O)[nH]2)s1 | 86.3% (active) | –
O=[N+]([O-])c1ccccc1/C=N/n1c(COc2ccccc2)n[nH]c1=S | -1.1% (inactive) | –
O=C(OCc1ccc(-c2ccccc2)cc1)c1cccc(O)c1 | -0.5% (inactive) | –
CCN(CC)CCOc1ccc2c(c1)C(=NNC(=O)c1ccccn1)c1cc(OCCN(CC)CC)ccc1-2 | -3% (active) | 83.6
O=c1nc(N/N=C/c2ccco2)cn[nH]1 | 76.3% (active) | 73.4
O=C(NCc1ccccn1)c1cc(-c2ccccc2Cl)on1 | -3.2% (inactive) | –
CC(CC(=O)N1CCN(S(=O)(=O)c2ccccc2)CC1)n1cncn1 (stereo not given) | -2.7% (inactive) | –
CC(C)(C)C1C/C(=C/c2ccco2)C(=O)/C(=C/c2ccco2)C1 (stereo not given) | 71.6% (active) | 82.6
COc1ccc(S(=O)(=O)Nc2ccc(F)cc2)c(C)c1C | 7.4% (inactive) | –
COc1ccc(C(=O)OCC(=O)NCC2CCCCC2)cc1S(=O)(=O)N1CCCc2ccccc21 | -7.1% (inactive) | –
c1ccc(CSc2nnc(-c3ccco3)c(-c3ccco3)n2)cc1 | 94.6% (active) | –
